Test results reported in PubChem BioAssay AID485297 (National Center for Advancing Translational Sciences (NCATS), 2010).
The whole screen tested about 320,000 compounds, of which about 9,100 (2.8%) were called active. Entries that show only a call come without a potency. Inconclusive results (about 3%) are left out. The call rests on the fitted dose curve; in most records, active means well fitted activation curve with a large enough effect; inconclusive means small, poorly fitted or top-dose-only effect; inactive means no such curve, though single readings can be large or run the other way. Only a selection was taken, and actives are over-represented in it overall.

experiment: qHTS Assay for Rab9 Promoter Activators; details: Huh7 Rab9 promoter-luciferase reporter, luminescence, 24 h; series mostly up to 9.22 µM; further: nearly all actives have a fitted effect of over 60% in size
From the text: NIH Chemical Genomics Center [NCGC] NIH Molecular Libraries Probe Production centers Network [MLPCN] MLPCN Grant: MH089537-01 Assay Submitter (PI): Yiannis A. Ioannou NCGC Assay Overview: Niemann Pick Type C (NPC) is a rare neurodegenerative lipidosis that is characterized by lipid storage in the endosomal/lysosomal system. Treatment modalities for this devastating disease are currently non-existent due to the severe obstacles associated with accessing the central nervous system with proteins or genes (Ioannou, 2000). We have developed a new paradigm, termed "Orphan Receptor Bypass Therapy" (ORByT), to address these disorders. This paradigm posits the existence of endogenous "suppressor" proteins whose expression can dramatically improve LSD pathogenesis. The goal is the identification/discovery of small chemical compounds that can modulate the expression of these proteins and provide a new treatment modality for these devastating disorders. One such protein whose overexpression reverses aspects of the NPC phenotype is Rab9. We have developed and optimized a cell based luciferase reporter assay in 1536 well format for the identification of up-regulators of the Rab9 promoter.
The Rab9 promoter is cloned in front of the luciferase reporter gene, therefore […] promoter activation results in luciferase expression. Frozen stock of the Rab9 promoter transfected Huh7 cells were obtained from the laboratory of Dr. Yiannis Ioannou (The Mount Sinai School of Medicine, New York, NY). Cells were propagated and maintained at NCGC in medium containing RPMI-1640 supplemented with 10% FBS, 2mM L-glutamine, and 50ug/ml penicillin/streptomycin. Cells were harvested in and plated for assays in OP-MEM I reduced-serum medium supplemented with 10% FBS. The Amplite luciferase reporter gene assay kit was purchased from ABD Bioquest and prepared/stored according to manufacturers recommendations. qHTS Assay Setup: 1.Dispensed 5ul of Huh7 cells stably expressing Rab9-luciferase at a density of 1500 cells per well 1536-well plates. 2.Incubate cells at 37C, 5% CO2, and 95% humidity for 2 hours. 3.Transferred 23nl per well of compound in DMSO solution. 4.Incubated at 37C, 5% CO2, and 95% humidity for 24 hours. 5.Dispensed 3ul per well of Amplite reagent(ABD Bioquest) per well. 6.Incubate at ambient for 10 minutes. 7.Read using the luminescence protocol on the ViewLux plate reader (Perkin Elmer).
Potency means the concentration at half of the fitted maximal effect.

SMILES | Potency
Cc1cc(NC(=O)COc2ccc([N+](=O)[O-])cc2)no1 | inactive
COc1ccc(C2=NN(c3nc4ccccc4s3)C(=O)C2)cc1 | inactive
Cc1nc(Cl)cc(N/N=C/c2ccccc2)n1 | inactive
O=C(Nc1cccc(C(=O)NC2CC2)c1)c1ccc(F)c(S(=O)(=O)N2CCOCC2)c1 | inactive
CN(C)c1ccc(-c2nnc(-c3cccnc3)o2)cc1 | 1580 nM (active)
O=C(NCCN1CCOCC1)c1cccc(S(=O)(=O)Nc2ccc(F)cc2)c1 | inactive
CCN(CC(=O)Nc1c(F)cccc1F)C(=O)c1ccc(-c2ccccc2)cc1 | inactive
Cc1cc(NC(=O)c2ccco2)c(=O)n(Cc2c(F)cccc2Cl)c1 | inactive
O=c1oc2ccc(C#CC3(O)CCCCC3)cc2cc1-n1cc(-c2ccsc2)nn1 | inactive
CC1CCCCC1NC(=O)NC(=O)COC(=O)C1=NN(c2ccccc2)C(=O)CC1 (stereo unspecified) | inactive
c1ccc2[nH]c(-c3nc4ccccc4[nH]3)nc2c1 | 631 nM (active)
Clc1ccc(-c2nnc(SCc3nc4ccccc4s3)o2)cc1 | inactive
COc1ccccc1-c1nn(Cc2ccccc2)cc1C(=O)N1CCN(c2ncccn2)CC1 | inactive
Cc1ccc(-n2c(C)cc(/C=C(\C#N)C(=O)NCC3CCCO3)c2C)cc1 (stereo unspecified) | 3980 nM (active)
O=c1c2ccccc2ccc2ccc(P(=O)(O)O)cc12 | inactive
CCCCn1c(N)c(N(CCC(C)C)C(=O)COC(=O)c2cccnc2OCC)c(=O)[nH]c1=O | inactive

SMILES | Potency
Cc1cc(C)nc(N/N=C/c2c(C)oc3ccccc23)n1 | inactive
CN(C(=O)COc1ncnc2c1cnn2-c1ccccc1)C1CCCCC1 | inactive
COc1ccc(/C=C2\SC(=O)N(CCC(=O)NC3CCS(=O)(=O)C3)C2=O)cc1 (stereo unspecified) | 2510 nM (active)
Cc1cc(NC(=O)COn2nnc3ccccc32)no1 | inactive
CN(C)CCCN(C(=O)c1ccc(S(=O)(=O)N2CCCCCC2)cc1)c1nc2cc3c(cc2s1)OCCO3 | inactive
COc1ccc([C@H]2CC(=O)C=C(c3ccc(C)cc3)C2)cc1 | inactive
O=C(Nc1nnc(-c2ccco2)o1)c1ccc(S(=O)(=O)N2CCOCC2)cc1 | inactive
O=C(Nc1nnc(C2CC2)s1)c1cc(Cl)sc1Cl | inactive
Cc1nc(-c2ccccc2)sc1C(=O)/C=C/N(C)C | 2820 nM (active)
CCOc1ncccc1C(=O)OCC(=O)N1c2ccccc2CC1C (stereo unspecified) | inactive
N#Cc1ccccc1S(=O)(=O)N1CCN(Cc2c(O)ccc3ccccc23)CC1 | inactive
CCc1ccc2oc(-c3ccc(N)cc3)nc2c1 | 501 nM (active)
COc1cccc(C(O)c2nc3ccccc3n2C)c1 (stereo unspecified) | inactive
CCOc1ccc(/C=N/Nc2nncc(-c3ccccc3)n2)cc1OC | inactive
CCCn1c(CCNc2nc(-c3ccc(OC)cc3)cs2)nc2ccccc21 | inactive
